# Assay results reported in ChEMBL document CHEMBL4513216, “Probing the Open Global Health Chemical Diversity Library for Multistage-Active Starting Points for Next-Generation Antimalarials” (ACS Infect Dis, 2020).
# The campaign covered roughly 69,000 compounds. About 8,600 (12%) showed an effect of 50% or more. The entries come from a sample that favours strong results as a whole.
# System: Plasmodium berghei
# Experiment: Screen against P. berghei liver stage (PbLuc), transformed with Luciferase, at 10uM
# Format: functional, HepG2
# Settings: tested at 10 uM
row,Structure (SMILES),INHIBITION [%]
1,CN(Cc1nc(N2CCCC2)ncc1-c1ccncc1)C(=O)C(C)(C)C,21.6
2,COCCN1CCC(CN(CC2CCCO2)C(=O)COC)CC1 (centres undefined),26.8
3,NC(=O)N1CCC(NCc2cc(C(F)(F)F)ccc2Cl)CC1,17.8
4,O=C(CCn1ccc2ccccc21)Nc1ccnn1CC1CCOC1 (centres undefined),10.1
5,O=C1CC(c2ccc(F)cc2)Cc2[nH]c(=O)c(C(=O)O)cc21 (centres undefined),-67.9
6,CNC(=O)[C@@]12CCO[C@@H]1CCN(S(=O)(=O)c1cccc(C)c1)C2,38.7
7,CCc1cnc2c(c1NCc1ccncc1)c(=O)n(C)c(=O)n2C,2.3
8,CNC(=O)c1ccc(N(C)C2CCC2)nn1,-107
9,Cc1ccc(N2CC[C@H]3O[C@@H](C(=O)NCc4ccco4)CC[C@H]32)nn1,21.6
10,CC(C)CCN1C2(CCN(Cc3nccs3)C2)c2ccccc2S1(=O)=O (centres undefined),78.8
11,COc1cc2c(cc1OC)C(=O)C(Sc1nnnn1C)C2 (centres undefined),26.4
12,c1cnc(-c2nc(CN3CCOC(Cn4cncn4)C3)cs2)nc1 (centres undefined),88.1
13,Cc1ccc(CN(Cc2cccnc2)C2CC(C)(C)NC(C)(C)C2)s1,42.1
14,Cc1ccn2ncc(C(=O)N3CCCC(n4nc(C)nc4C)C3)c2n1 (centres undefined),11.5
15,CN1N=C(C(=O)N(Cc2ccco2)C2CC2)CCC1=O,19
16,CN1CCN(C2CCN(Cc3nc(-c4ccoc4)no3)CC2)C1=O,59.4
17,O=C(NC1CCC(O)CC1)c1ccc2nc(-c3ccccc3)cn2c1 (centres undefined),-25.1
18,c1cn(CCc2c[nH]cn2)c(-c2cc(CN3CCCC3)cs2)n1,60
19,Cc1cc(C)n(CC2CN(CC(=O)Nc3ccncc3)CCO2)n1 (centres undefined),44.3
20,COc1cccc(CC(=O)N2CCc3ncnc(C)c3CC2)c1,61.5
21,CCCc1nc(NCCCn2cccn2)c2c(n1)c(C)nn2CC,27.5
22,Cc1nn(C)cc1S(=O)(=O)NC1(CN2CCOCC2)CCCCC1,28
23,Cc1nc(-c2ccsc2)ccc1C(=O)N(C)CC(F)(F)F,-4.12
24,Cc1ccc(CN(CCN(C)C)Cc2nc3ccccc3[nH]2)s1,36.5
25,O=C(NC1CC1)N1CC[C@@H](O)[C@@H]1Cc1ccccc1,-23.3

row,Structure (SMILES),INHIBITION [%]
1,COc1ccc(-c2cc(N)on2)cc1,-3.34
2,Cc1cc(Cc2ccc(S(=O)(=O)N3CCSCC3)cc2)c(=O)[nH]n1,13.2
3,CN(C)CCC1CN(C(=O)c2cccc3c2OCC3)CCO1 (centres undefined),-15.1
4,CCOC(=O)c1cnn(-c2cc(Oc3cc(C)ccc3C)ncn2)c1N,18.6
5,Cc1nn(C)c(N(C)C)c1CNCc1ccc(C(=O)N(C)C)cc1,-19.9
6,COc1c(Br)c(CC2CC(CO)=NO2)c(OC)c2c1OCO2 (centres undefined),22.6
7,CCN(CCc1ccccc1)Cn1nc(C)c2c(C)onc2c1=O,56.1
8,Cc1ccc(-n2nnnc2SCN2CCCCC2=O)cc1C,63.8
9,Cc1nc(C(=O)N2CCOC(Cc3ccc(F)cc3)C2)co1 (centres undefined),-23.4
10,CCC(C)N(Cc1cccnc1)Cc1cc2c(cc1OC)OCO2 (centres undefined),-19.8
11,COc1ccccc1CC(=O)N(C)Cc1cc(C)on1,10
12,c1cc(-c2cscn2)cc(N2CCC(NCCc3cccs3)CC2)c1,75.5
13,CC(C)Cc1nc(OCC(=O)O)c(C#N)c2c1CCCC2,43.4
14,N#Cc1c(F)cccc1Nc1cnn(CC(N)=O)c1,65.4
15,Cc1cc(-c2cnc(N3CCNC(=O)C3)nc2-c2cccnc2C)on1,39.2
16,O=C([C@H]1COC[C@H]2CN(C3CCOCC3)C[C@H]21)N1CCC(F)CC1,-20.4
17,COCCNC(=O)[C@H]1CN(Cc2cccs2)C[C@H]2OCC[C@@H]12,43.9
18,CO[C@@H]1CCN(Cc2nccn2C)[C@H]1Cc1cccnc1,32.2
19,Cc1nc(CN2CCCC(NCc3ccc(Cl)s3)C2)no1 (centres undefined),26.5
20,COc1ccc2nc(C3CC3)cc(C(=O)NCc3noc(C)n3)c2c1,57.2
21,O=C(O)C1(Cc2ccc(Cl)cc2)CCN(c2ncccc2F)CC1,52
22,Cc1noc(C)c1C(=O)N1CCCCC1c1cc(C)n2ccnc2n1 (centres undefined),30.4
23,COc1ccc(C(=O)N2CCCC(n3cc(C)cn3)C2)c(F)c1 (centres undefined),2.97
24,CSc1ccc(NC(=O)NCC2CCCO2)cc1F (centres undefined),-81.9
25,Cc1cc(N2CCN(CCO)CC2)nc(-c2ccncc2)n1,30

row,Structure (SMILES),INHIBITION [%]
1,CC(C)(C)c1nc(CN2CCOC(Cn3cncn3)C2)cs1 (centres undefined),44.3
2,Cc1noc([C@@]23CCO[C@@H]2CCN(C(=O)c2cc(C)c(C)s2)C3)n1,57.1
3,O=C([C@H]1COC[C@H]2CN(C3CCCC3)C[C@H]21)N1CCCCO1,5.65
4,c1cncc(CN2CCO[C@@H]3CN(Cc4ccoc4)CC[C@@H]3C2)c1,50.9
5,CC(C)CCN1C[C@@H]2C[C@H](C(=O)Nc3cccnc3)[C@H](C1)O2,41.6
6,CCN(CC)c1ncnc2c(C)nn(CC)c12,35.4
7,CC(Cn1cccn1)NC(=O)Cc1csc(C(C)C)n1 (centres undefined),0.914
8,CCCNC(=O)CN1CCC(NC(=O)c2cc(CC)ccc2O)CC1,-23.15
9,COC(C)Cc1nc(-c2cnn3c(C)cc(C)nc23)no1 (centres undefined),31.2
10,c1cnc2[nH]c(C3CCNCC3)c(CN3CCOCC3)c2c1,6.32
11,Cc1noc(C)c1CN1C[C@H](OCC2CC2)[C@H]2OCCC[C@H]21,-1.64
12,CC(=O)c1ccc(C(=O)NCCCOC(C)c2ccccc2)s1 (centres undefined),29.2
13,COCC(=O)NCC[C@H]1CC(C)(C)Oc2ccccc21,57.5
14,COc1cccc([C@H]2CN(C(=O)c3ccccc3)[C@@H]3CCCN[C@H]23)c1,55.6
15,Cc1nc(C)n(CC2CCCN2c2ncnc3sc(C)c(C)c23)n1 (centres undefined),-11.6
16,Cn1cc(CCN2CCOC(CNc3cccnn3)C2)cn1 (centres undefined),-33.7
17,CN1CCN(C(=O)COCc2nc(-c3ccncc3)no2)CC1,11.4
18,CN1CCC(N[C@@H]2CO[C@H](CNC(=O)c3cccs3)[C@H]2O)CC1,17.4
19,Cn1nnnc1SCc1cc2c(cc1Cl)OCO2,25.2
20,COc1cc(CNc2cnn(CCN3CCOCC3)c2)cc(OC)c1,1.74
21,NC(=O)C1CCCN(C(=O)c2ccn(-c3ccc(F)cc3)n2)C1 (centres undefined),0.914
22,CNC(=O)CC1CCN(Cc2nc(-c3cccc(Cl)c3)oc2C)CC1,13.5
23,Cc1ccc(CC(=O)N2CCCC(n3ccnc3C(C)C)C2)cn1 (centres undefined),-9.19
24,Cc1cc(C)nc(N2CCC(C(=O)Nc3n[nH]c(C(C)C)n3)CC2)n1,24.7
